Test results published in PubChem BioAssay AID774 (SRMLSC, 2007).
About 15 (0.02%) of roughly 65,000 compounds were called active.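 Rule for the calls: active = single-dose screening hits from any of four coupled enzyme assays that gave an IC50 when retested across doses; inconclusive = no clear call, values can overlap the other calls; inactive = the rest.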 The list is a sample of the results. Non-standard residues stand in square brackets, D forms with d. Residues, ends and D or L forms follow the SMILES beside them. ξ: configuration not given here. ξV = CC(C)C(N)C(=O)O

Assay: inhibitors of PK/LDH coupling enzymes, profiling panel, artefact control, biochemical, MLSMR library (AID 774);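 note: the DPM-DC format reads NADH fluorescence rather than 340 nm absorbance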
Settings: coupled PK/LDH NADH assays, four targets; at 10 µM; stronger effect = higher value

inhibition, inactive:
O=C(NC1=NCCS1)c1ccc(Cl)s1 10%
c1ccc(-c2noc(-c3cccs3)n2)nc1 3%
CCCOC(=O)Nc1sc2c(c1C(=O)OCC)CCC2 5%
O.O.O.O=S(=O)([O-])OC[C@H]1O[C@@H](O[C@]2(COS(=O)(=O)[O-])O[C@H](OS(=O)(=O)[O-])[C@@H](OS(=O)(=O)[O-])[C@@H]2OS(=O)(=O)[O-])[C@H](OS(=O)(=O)[O-])[C@@H](OS(=O)(=O)[O-])[C@@H]1OS(=O)(=O)[O-].[Al] 1%
CC(=O)c1c(C)n([O-])c2ccccc2[n+]1=O 5%
Cc1ccc2[nH]c3c(c2c1)CN(C(=O)CN1CCN(c2ccccc2)CC1)CC3 3%
CCn1c(SCC(=O)NCc2ccco2)nnc1-c1ccc(N)cc1 3%
COc1ccc2c3c(c(=O)oc2c1OCC(=O)C(C)(C)C)CCCC3 4%
O=C(O)c1ccc(F)c(S(=O)(=O)Nc2ccccc2)c1 6%
CC1CN(Cc2nc3c(c(=O)n(C)c(=O)n3C)n2Cc2cccc(Cl)c2)CC(C)O1 (configuration not stated) 5%
CC(=O)NC(C(=O)NCC(N)=O)C(C)C (configuration not stated) (Ac-[ξV]-Gly-NH2) 4%
Cn1c(-c2ccc(C(=O)c3ccccc3)s2)nc2ccccc21 6%
O=C(Oc1ccc2c(c1)CCC2)N1CCOCC1 3%
O=P(c1ccc2c(c1)OCCO2)(N1CCOCC1)N1CCOCC1 0%
CCOc1ccc(OCC)c(NC(=O)C(NS(=O)(=O)c2ccc3c(c2)oc(=O)n3C)C(C)C)c1 (configuration not stated) 7%
O=C(O)CN1C(=O)CC(Cc2ccccc2)C1=O (configuration not stated) 1%
CCCc1cc(=O)oc2c(C)c(O)c(CN3CCCCC3)cc12 1%
CO/N=C(\C(=O)N[C@@H]1C(=O)N2C(C(=O)O)=C(COC(C)=O)CS[C@H]12)c1csc(N)n1 (stereo in doubt) 0%
Cc1noc(C)c1S(=O)(=O)N(CC(=O)NCc1ccc(Cl)cc1)c1ccc2c(c1)OCO2 9%
C=CCNC(=O)CCCC(=O)NCC=C 5%
CCCn1c(SCC(=O)Nc2cccc(C(=O)OCC)c2)nnc1-c1ccoc1C 7%
C=CCOc1nc2c(c(=O)n(C)c(=O)n2C)n1Cc1ccc(Cl)cc1Cl 8%
Fc1ccc2nc(Nc3nc4c(s3)CCCC4)sc2c1 3%
C=CCNC(=O)C1CC=CCC1C(=O)O (configuration not stated) 4%
CCO/C([O-])=N/c1c[n+](N2CCOCC2)no1 1%
COC(=O)Cc1csc(Nc2c(C)n(C)n(-c3ccccc3)c2=O)n1 8%
COc1ccccc1C1/C(=C(/O)c2ccc(C)cc2)C(=O)C(=O)N1Cc1ccco1 (configuration not stated) 10%
C=CCc1cccc2cc(C(=O)OCC)c(=O)oc12 6%
Cn1c(=O)c2c(nc(OCc3cccnc3)n2Cc2ccccc2)n(C)c1=O 3%
CCOc1ccc(OCC)c(NC(=O)CN(C)S(=O)(=O)c2cccc3nsnc23)c1 4%
O=C(OCC(O)C(O)COC(=O)c1ccccc1)c1ccccc1 (configuration not stated) 5%
c1ccc2c(CNn3cnnc3)cccc2c1 3%
